The whole screen tested about 410,000 compounds, of which about 18,000 (4.4%) were called active. Roughly 7% stayed inconclusive and do not appear here. Cut-off read from the data, not from the text of the source: active = activity change below about -60%; inconclusive = no clear call, values can overlap the other calls; inactive = above about -39%. Only a selection was taken, and actives are over-represented in it overall.
% is set by controls: 0 for no effect and ±100 for the full control effect.

The assay in a line: qHTS Assay for inhibitors of the human cytomegalovirus (HCMV). The conditions noted are these: HFF cells, HCMV-luciferase reporter, 72 h; at 57.5 µM; stronger effect = lower value. The method, boiled down:
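Two-dose cell screen: HFF monolayers treated with compounds and infected with luciferase-expressing HCMV at 1 PFU/cell, 72 h at 37C, then lysed for luciferase measurement.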
Turning to `COC(=O)c1ccc2nc(-c3ccc(Cl)cc3)c(Cc3cccc(F)c3)n2c1`, the activity change, negative = inhibition was -17.1% (inactive).

With `CC(=O)c1cccc(OCC(=O)OCC(=O)Nc2cc(S(=O)(=O)N3CCCCC3)ccc2C)c1`, the activity change, negative = inhibition is 9.96% (inactive). For the compound `Cc1cc(NC(=O)CSc2ncc(C(=O)Nc3ccc(Cl)cc3)c(=O)n2C)no1`, the activity change, negative = inhibition is 7.76% (inactive). On to `CCC[C@H]1CCCC/C=C\CCCC(=O)OCCN1C(=O)OC(C)(C)C`, for which the activity change, negative = inhibition is -71.3% (active). The value for `O=C(CN1C(=O)S/C(=C\c2ccccc2Cl)C1=O)NC1C=CS(=O)(=O)C1` (configuration not stated) was -66.8% (active); that for `COc1cc(-n2c(C)nc3cc(C(=O)NCc4ccco4)ccc32)cc(OC)c1OC` was 17.2% (inactive); that for `C=C(C)CSc1nnc(-c2ccc(C)cc2)n1N` was -8.53% (inactive).

Regarding `COc1ccccc1N1CCN(S(=O)(=O)CCNC(=O)COc2ccc(F)cc2)CC1`, the activity change, negative = inhibition is 65.8% (inactive). Take `CCC(=O)NC(Nc1cc(C)ccn1)(C(F)(F)F)C(F)(F)F`: the activity change, negative = inhibition is 27.3% (inactive).

In the case of `COc1ccc(-c2cc(C(=O)NCc3cc(OC)c(OC)c(OC)c3)[nH]n2)cc1`, the activity change, negative = inhibition was 3.93% (inactive).

For `CCCC(=O)Nc1cc(C(=O)NCc2ccc(OC)cc2)ccc1S(=O)(=O)c1ccc(Cl)cc1`, the activity change, negative = inhibition was 12.9% (inactive). On to `CC1(C)CCSC(/C=C/c2ccccc2)=N1`, for which the activity change, negative = inhibition was -97.3% (active). As to `CCCOc1ccc(Cc2c(O)nc(SC)[nH]c2=O)cc1C`, the activity change, negative = inhibition was 15.7% (inactive). The value for `O=C(NCC(c1cccnc1)N1CCc2ccccc21)c1cccc(C(F)(F)F)c1` (configuration not stated) was -36.7% (inactive); that for `COc1ccc(SSc2ccc(OC)cc2C(=O)O)c(C(=O)O)c1` was 4.79% (inactive); that for `O=C(Cn1cnc2c(oc3ccccc32)c1=O)Nc1ccc(OC(F)(F)F)cc1` was 14% (inactive).

For the compound `COc1ccc(NC(=O)C2(C)Cc3c(-c4cccc(NC(C)=O)c4)ccnc3O2)cc1OC` (configuration not stated), the activity change, negative = inhibition is 16% (inactive). For the compound `COc1ccc2c(c1)CC[C@@H]1[C@@H]2CC[C@]2(C)C(=O)CC[C@@H]12`, the activity change, negative = inhibition was -18.8% (inactive). With `CCOC(=O)c1ccccc1NC(=O)c1sc2nc(-c3ccc(F)cc3)cn2c1C`, the activity change, negative = inhibition is -4.65% (inactive).

As for `CCn1c(/C=C/c2ccc([N+](=O)[O-])o2)nc2ccccc2c1=O`, the activity change, negative = inhibition was -99.1% (active). On to `C[C@@H]1CC[C@@]2(OC1)O[C@H]1C[C@H]3[C@@H]4CC=C5C[C@@H](O)[C@H](O)C[C@]5(C)C4CC[C@]3(C)[C@H]1[C@@H]2C` (some centres not stated), for which the activity change, negative = inhibition was -70.9% (active). As to `CCOc1ccc(N(Cc2ccccc2)C(=O)c2nc(S(C)(=O)=O)ncc2Cl)cc1`, the activity change, negative = inhibition was -101% (active). Regarding `O=C(Nc1ccccc1N1CCCC1)c1ccc(F)c(S(=O)(=O)N2CCOCC2)c1`, the activity change, negative = inhibition is -11.8% (inactive). On to `Cc1cccc(NC(=S)N2CCC(O)CC2)c1C`, for which the activity change, negative = inhibition is -32.2% (inactive). Turning to `COC(=O)C(c1ccccc1)N1CCCCCC1` (configuration not stated), the activity change, negative = inhibition was -22.2% (inactive). Turning to `COc1ccc(/C=C/c2nc(C#N)c(NCc3ccc(F)cc3)o2)cc1OC`, the activity change, negative = inhibition was 9.25% (inactive). `CCOc1cc2[nH]c(=S)n(CCCN3CCCC3=O)c(=O)c2cc1OCC`: the activity change, negative = inhibition is -13% (inactive). For `CSCC[C@H](NC(=O)NCCc1ccc(F)cc1)C(=O)O`, the activity change, negative = inhibition is -21.4% (inactive). In the case of `COc1cc(/C=C(\C#N)C(=O)Nc2ccc3ccccc3c2)c([N+](=O)[O-])cc1OC`, the activity change, negative = inhibition was 16.2% (inactive). On to `CC1CC(C)CN(S(=O)(=O)c2cccc(C(=O)N3C(=O)c4cccc(N)c4C3=O)c2)C1` (configuration not stated), for which the activity change, negative = inhibition is 4.25% (inactive). As for `Cc1ccc(N(Cc2ccccc2O)C(=O)c2ccccc2F)cc1`, the figure is -8.68% (inactive). Consider `O=C(CCc1ccc(S(=O)(=O)N2CCOCC2)cc1)Nc1ccc2ccccc2c1`, for which the activity change, negative = inhibition is -9.83% (inactive).

Turning to `CCCCCn1c(CCNC(=O)c2ccc(F)cc2)nc2ccccc21`, the activity change, negative = inhibition was -18.8% (inactive). Take `COc1cc(OC)c(NC(=O)c2cnc(N3CCCC3)nc2C)cc1Cl`: the activity change, negative = inhibition was -14.2% (inactive). Turning to `CCOc1ccccc1N1CCN(C(=O)c2ccc3[nH]c(C)c(C)c3c2)CC1`, the activity change, negative = inhibition was -4.04% (inactive). For the compound `COc1ccc(N(C(=O)c2snc(C(N)=O)c2N)C(C(=O)NC2CCCC2)c2ccco2)cc1OC` (configuration not stated), the activity change, negative = inhibition was -8.05% (inactive). With `CCOc1ccc(NC(=O)c2cc(C)nc3ccccc23)cc1`, the activity change, negative = inhibition is -60.4% (active). Consider `Cc1ccc2cccc(NC(=O)c3cccc4ccccc34)c2n1`, for which the activity change, negative = inhibition is -10.4% (inactive). Take `CCOc1ccc(NC(=O)C2CCN(S(=O)(=O)c3cc(-c4noc(C)n4)ccc3C)CC2)cc1`: the activity change, negative = inhibition is 10.9% (inactive). Regarding `CCCCOc1ccc(Cl)cc1CSc1nncn1N`, the activity change, negative = inhibition was -20.2% (inactive).

On to `O=Cc1c(N2CCN(c3cccc(Cl)c3)CC2)nc2ccccn2c1=O`, for which the activity change, negative = inhibition was -31.6% (inactive). As to `CC(=O)c1ccc(NS(=O)(=O)c2ccc(-c3cc(C)no3)s2)cc1`, the activity change, negative = inhibition is 0% (inactive). On to `CCOc1ccccc1CNC(=O)c1ccc2c(c1)nc1n2CCC(C)C1` (configuration not stated), for which the activity change, negative = inhibition is 33.3% (inactive). In the case of `O=C(c1ccco1)N1CCN(C(=O)C2CCCN(S(=O)(=O)c3cccc4nsnc34)C2)CC1` (configuration not stated), the activity change, negative = inhibition is -12.2% (inactive). `Cc1ccc(OCC(=O)Nc2ccc(OCc3cc(=O)n4c(C)csc4n3)cc2)cc1C`: the activity change, negative = inhibition is 18.3% (inactive).

`O=C(/C=C/c1cccs1)c1cc(Cl)ccc1OC(=O)N1CCOCC1`: the activity change, negative = inhibition was -92.8% (active). For the compound `COc1ccc(N2CCN(c3nc(-c4ccccc4F)nc4ccccc34)CC2)cc1`, the activity change, negative = inhibition was -30% (inactive). In the case of `CCCN(CCC)c1c([N+](=O)[O-])c(=O)oc2ccccc12`, the activity change, negative = inhibition is -7.74% (inactive). For the compound `Cc1ccc(S(=O)(=O)NNC(=O)/C=C/c2cccc(F)c2)cc1`, the activity change, negative = inhibition was -26.4% (inactive).

Regarding `COc1ccccc1N(C)S(=O)(=O)c1ccc(Cl)c(C(=O)Nc2ccncc2)c1`, the activity change, negative = inhibition was -67.6% (active).

With `COc1ccc(-n2c(SCC(N)=O)nc3c(oc4ccccc43)c2=O)cc1`, the activity change, negative = inhibition is -15.1% (inactive).

For the compound `COc1ccc2c(c1)C=C(C(=O)NCc1cc(Br)ccc1OC)CO2`, the activity change, negative = inhibition was -22.6% (inactive). `Cn1cnc2c1c(=O)n(Cc1ccccc1C#N)c(=O)n2C`: the activity change, negative = inhibition was -66.7% (active).

Regarding `C=CCC1(CC=C)CCCN1C(=O)c1cc(COc2ccc(-n3cncn3)cc2)on1`, the activity change, negative = inhibition was -87.7% (active). Take `Cc1cccc(NC(=O)NC2(C)CCS(=O)(=O)C2)c1` (configuration not stated): the activity change, negative = inhibition is 14.3% (inactive). As to `Cc1ccc(-c2nnc(Nc3ccc(OCC(N)=O)cc3)c3ccccc23)cc1S(=O)(=O)NCC1CCCO1` (configuration not stated), the activity change, negative = inhibition is -19.2% (inactive). Turning to `Cc1nn(Cc2ccc(F)cc2)c(C)c1NC(=O)c1cc(CC(C)C)on1`, the activity change, negative = inhibition is -39% (inactive).

The values above are taken from PubChem BioAssay AID1259415 (National Center for Advancing Translational Sciences (NCATS), 2018).
